BaF3 parental = counter-screen for JAK2V617F inhibitors: parental Ba/F3 viability inhibitors; 220,000 tested, 1.1% active; CellTiter-Glo ATP luminescence; AID 1486; inhibition, % at 5.6 µM;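 active = inhibition above a per-campaign cutoff, the mean inhibition of all tested compounds plus 3 SD, cut at about 27% in these data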;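 note: 0% = DMSO wells and 100% = JAK Inhibitor I control wells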
IEC-6 tox-1 = counter-screen for KLF5 inhibitors: cytotoxicity in IEC-6 cells; IEC-6 cytotoxicity, luminescence viability; inhibition, % at 5 µM; 290,000 tested, 0.78% active;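 note: 0% = plate median of test compound wells and 100% = cytotoxic reference compound wells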
KLF5 inh = suppresses KLF5 promoter-driven expression; 290,000 tested, 0.23% active; inhibition, % at 5 µM; AID 1700; DLD-1 KLF5 promoter-luciferase reporter, luminescence;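 active = inhibition above a per-plate limit of that plate's mean compound inhibition plus 3 SD, cut at about 60% in these data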;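 note: 0% = DMSO wells and 100% = LY294002 at 200 µM; higher means less KLF5 promoter-driven luciferase light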
aSyn UTR inh = 5' untranslated region of α-synuclein, MLPCN primary screen. alpha-synuclein 5'UTR reporter, inhibitor activity. inhibition, % (tested at 7.5 µM). 300,000 tested, 0.82% active. AID 1813; in the data active = inhibition above about 60%;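 note: H4 neuroglioblastoma cells stably carrying SNCA 5'UTR luciferase fusion; 0% = DMSO wells and 100% = positive control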
APP 5UTR inh = APP translation inhibition | SH-SY5Y APP 5'UTR-luciferase reporter, luminescence | inhibition, % at 2 µM | 190,000 tested, 0.82% active;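 active = inhibition above a set limit, derived from the sample mean plus 3 SD, cut at about 45% in these data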
Ba/F3 V617F tox = reduce viability of Ba/F3 cells dependent on JAK2V617F; Ba/F3 EpoR-JAK2V617F viability, ATP luminescence; inhibition, % at 5.6 µM; 220,000 tested, 1.1% active; AID 1446;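 active = inhibition above the campaign mean plus 3 SD over all tested compounds, cut at about 24% in these data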;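 note: cytokine-independent growth of Ba/F3 cells driven by EpoR plus mutant JAK2; 0% = DMSO-treated cells and 100% = JAK inhibitor I control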
KLF5 inh confirm = confirmation of KLF5 inhibitors; shares compounds with KLF5 inh; inhibition, % at 4 µM; 610 tested, 79% active; AID 1834; DLD-1 KLF5 promoter firefly luciferase reporter, luminescence;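 active = inhibition above a set limit taken from the earlier primary screen, cut at about 63% in these data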;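 note: 0% = DMSO wells and 100% = LY294002 at 200 µM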
IEC-6 tox-2 = rat IEC-6 cytotoxicity, KLF5 inhibitor counter-screen. shares compounds with KLF5 inh. IEC-6 rat intestinal cells, viability luminescence. inhibition, % at 4 µM. 610 tested, 56% active; in the data active = inhibition above about 23%;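 note: cells exposed to compounds for 48 hours before viability read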
IEC-6 cytotox cf = IEC-6 cytotoxicity, confirmation assay | shares compounds with IEC-6 tox-1 | 1,900 tested, 63% active | AID 1907 | IEC-6 rat intestinal epithelial viability, luminescence | inhibition, % at 5 µM;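 note: 0% = vehicle and 100% = reference cytotoxic drug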
Starred values were filed as active, the others as inactive. Rows were chosen to be rich in hits. Some 2.2% of all compounds tested hit in one or more screens of this group. Cut-off read from the data, not from the text of the source, unless noted: active = inhibition above about 22%; inactive = the rest.

For O=C(N/N=C/c1ccccc1)c1c(O)c2ccccc2[nH]c1=O the results were BaF3 parental 1, IEC-6 tox-1 -2, KLF5 inh -19, aSyn UTR inh -26, APP 5UTR inh -67 and Ba/F3 V617F tox -2.
Screening CN(C)CCn1c(SCc2ccccc2C#N)nc2c(sc3ccccc32)c1=O returned IEC-6 tox-1 2, KLF5 inh -37 and aSyn UTR inh -53.
Screening Cc1ccc(-c2nnc(SCC(=O)Nc3ccccc3F)o2)cc1 returned BaF3 parental 21, IEC-6 tox-1 28*, KLF5 inh 100*, aSyn UTR inh 92*, APP 5UTR inh 36, Ba/F3 V617F tox 15, KLF5 inh confirm 66*, IEC-6 tox-2 5 and IEC-6 cytotox cf 17.
`Cc1nn(C)c(C)c1/C=C/C(=O)c1ccc(Cl)cc1Cl` gave BaF3 parental 13, IEC-6 tox-1 11, KLF5 inh 16, aSyn UTR inh -16, APP 5UTR inh 4 and Ba/F3 V617F tox 11.
For CC(=O)NC(c1ccccc1)c1cc(Cl)c2cccnc2c1O (centres undefined) the results were IEC-6 tox-1 83*, KLF5 inh 89*, aSyn UTR inh 42, KLF5 inh confirm 74*, IEC-6 tox-2 87* and IEC-6 cytotox cf 73*.
`COc1ccc2nc(C)cc(SCC(=O)N/N=C/c3ccccc3)c2c1` gave BaF3 parental 2, IEC-6 tox-1 -8, KLF5 inh 9, aSyn UTR inh 0, APP 5UTR inh 2 and Ba/F3 V617F tox 1.
For COCCNC(=S)NC(=O)c1ccc(C(C)(C)C)cc1 the results were BaF3 parental 11, IEC-6 tox-1 4, KLF5 inh -26, aSyn UTR inh -91, APP 5UTR inh -10 and Ba/F3 V617F tox 1.
Cc1cc(C(=O)Cn2ncc(Cl)c(Cl)c2=O)c(C)n1CC(F)(F)F was read as BaF3 parental 79*, IEC-6 tox-1 100*, KLF5 inh 82*, aSyn UTR inh -49, APP 5UTR inh 75*, Ba/F3 V617F tox 44*, KLF5 inh confirm -1, IEC-6 tox-2 19 and IEC-6 cytotox cf 19.
For COc1cccc(N2CCN(C(=O)c3ccc(CS(=O)c4ccccc4Cl)o3)CC2)c1 (centres undefined) the results were IEC-6 tox-1 90*, KLF5 inh 74*, aSyn UTR inh 110*, KLF5 inh confirm 84*, IEC-6 tox-2 62* and IEC-6 cytotox cf 60*.
Screening COc1ccc(NC(=O)CSc2nnc(-c3cnccn3)n2C)cc1OC returned IEC-6 tox-1 12, KLF5 inh -5 and aSyn UTR inh -8.
CN(C)c1ncnc2c1ncn2C1OC(CO)C(O)C1O (centres undefined) was read as BaF3 parental 13, IEC-6 tox-1 51*, KLF5 inh 65*, aSyn UTR inh 108*, APP 5UTR inh 40, Ba/F3 V617F tox 8, KLF5 inh confirm 70*, IEC-6 tox-2 48* and IEC-6 cytotox cf 71*.
NNC(=O)[C@H](Cc1ccccc1)NC(=O)NCCc1ccccc1 was read as IEC-6 tox-1 3, KLF5 inh -15 and aSyn UTR inh -2.
CCS(=O)(=O)c1ncc(Cl)c(C(=O)Nc2ccc(S(=O)(=O)N(C)c3ccccc3)cc2)n1 was read as IEC-6 tox-1 101*, KLF5 inh 85*, aSyn UTR inh 78*, KLF5 inh confirm 4, IEC-6 tox-2 6 and IEC-6 cytotox cf 28*.
`COc1ccc(S(=O)(=O)/N=C2\C=C(Nc3ccc(O)cc3)C(=O)c3ccccc32)cc1` gave IEC-6 tox-1 101*, KLF5 inh 104*, aSyn UTR inh 100*, KLF5 inh confirm 114*, IEC-6 tox-2 102* and IEC-6 cytotox cf 100*.
For COc1cc2c(c(OC)c1OC)-c1ccc(OC)c(=O)cc1[C@@H](N(C)CC#CCO)CC2 the results were IEC-6 tox-1 93*, KLF5 inh 81*, aSyn UTR inh 87*, KLF5 inh confirm 92*, IEC-6 tox-2 75* and IEC-6 cytotox cf 74*.
For Cc1ccc(C)c(N2CCN(C(=O)c3ccc(CS(=O)(=O)c4ccccc4C)o3)CC2)c1 the results were BaF3 parental 8, IEC-6 tox-1 4, KLF5 inh 5, aSyn UTR inh 20, APP 5UTR inh -11 and Ba/F3 V617F tox 1.
Screening O=C1OCC2=C1C(c1ccc(F)cc1)c1cc3c(cc1N2)OCCO3 (centres undefined) returned BaF3 parental 96*, IEC-6 tox-1 95*, KLF5 inh 98*, APP 5UTR inh 94*, Ba/F3 V617F tox 96*, KLF5 inh confirm 92*, IEC-6 tox-2 84* and IEC-6 cytotox cf 86*.
COc1ccc(NS(=O)(=O)c2cccc(C(=O)NNC(=O)CNC(=O)c3ccc(C)cc3)c2)cc1 was read as aSyn UTR inh 21.
For O=C(c1ccc2oc(CCc3ccccc3)nc2c1)N1CC[C@H](O)C1 the results were IEC-6 tox-1 -8, KLF5 inh -154 and aSyn UTR inh -134.
`Cc1cc(OCc2nnc(SC(C)C(=O)O)n2-c2ccccc2)ccc1Cl` (centres undefined) gave IEC-6 tox-1 -3, KLF5 inh -3 and aSyn UTR inh 11.
For COc1ccc2c(c1)C(C)=CC(C)(C)N2S(=O)(=O)c1ccc(C)cc1 the results were BaF3 parental 74*, IEC-6 tox-1 81*, KLF5 inh 87*, aSyn UTR inh -63, APP 5UTR inh 84*, Ba/F3 V617F tox 70*, KLF5 inh confirm 88*, IEC-6 tox-2 55* and IEC-6 cytotox cf 53*.
Screening Cc1ccc(S(=O)(=O)N2CCN(C(=O)Cc3c(F)cccc3Cl)CC2)cc1 returned aSyn UTR inh -4.
Screening COc1ccc(CCn2c(-c3ccc(OC)cc3)nc3c(c(=O)c4ccccc4n3C)c2=O)cc1 returned BaF3 parental -5, IEC-6 tox-1 6, KLF5 inh -31, aSyn UTR inh -45 and Ba/F3 V617F tox 3.
For COC(=O)c1cc(C(=O)N2CCN(c3cccc(Cl)c3)CC2)cc([N+](=O)[O-])c1 the results were BaF3 parental 72*, IEC-6 tox-1 79*, KLF5 inh 70*, aSyn UTR inh 38, APP 5UTR inh 92*, Ba/F3 V617F tox 73*, KLF5 inh confirm 76*, IEC-6 tox-2 56* and IEC-6 cytotox cf 53*.
`Cc1cccc(N2CCN(C(=O)c3c(-c4ccccc4Cl)noc3C)CC2)c1C` gave IEC-6 tox-1 73*, KLF5 inh 77*, aSyn UTR inh 57, KLF5 inh confirm 76*, IEC-6 tox-2 56* and IEC-6 cytotox cf 55*.

Screening data from PubChem.
